Assay results reported in article PMC5540273 (PLoS ONE, 2017).

How the values were obtained:
Settings in all cases: concentration: 1 μM, replicates: in singlicate; n = 1
CDK4 = test system: CDK4
CDK5 = test system: CDK5
CDK7 = test system: CDK7
CDK8 = test system: CDK8
CDK9 = test system: CDK9
CDKL1 = test system: CDKL1
CDKL2 = test system: CDKL2
CDKL3 = test system: CDKL3
CDKL5 = test system: CDKL5
CHEK1 = test system: CHEK1
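Further: KINOMEscan kinase panel screen.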

Row | Compound | %Inh (CDK4) [%] | %Inh (CDK5) [%] | %Inh (CDK7) [%] | %Inh (CDK8) [%] | %Inh (CDK9) [%] | %Inh (CDKL1) [%] | %Inh (CDKL2) [%] | %Inh (CDKL3) [%] | %Inh (CDKL5) [%] | %Inh (CHEK1) [%]
1 | Cc1cccc(-c2nc(Nc3cccc(C(N)=O)c3)c3ccccc3n2)n1 [GW876019] | 0 | 0 | 8 | 36 | 0 | 36 | 13 | 0 | 1 | 0
2 | Cc1ccc(NC(=O)Nc2cc(C(C)(C)C)nn2-c2ccccc2)cc1 [GSK1014915] | 0 | 8 | 0 | 58 | 14 | 15 | 13 | 0 | 14 | 24
3 | Cc1cccc(-c2nc(C)cc(Nc3ccncc3)n2)n1 [GSK257997] | 28 | 0 | 0 | 0 | 95.9 | 3 | 0 | 0 | 6 | 0
4 | O=C(Nc1ccccc1)Nc1cccc(Oc2ccc3nccn3n2)c1 | 0 | 0 | 0 | 76 | 0 | 12 | 4 | 0 | 2 | 0
5 | COc1cccc(-c2cc(-c3c[nH]nc3-c3ccccn3)ccn2)c1 [GW680338] | 31 | 0 | 0 | 44 | 0 | 0 | 0 | 23 | 0 | 0
6 | CS(=O)(=O)c1ccc(-c2nc3n(c2-c2ccncc2)CCC3)cc1 [SKF-105942] | 9 | 0 | 0 | 0 | 100 | 28 | 17 | 0 | 4 | 0
7 | CCn1c(-c2cccnc2O)nc2cnccc21 [SB-736715] | 4 | 0 | 0 | 33 | 0 | 13 | 0 | 10 | 0 | 0
8 | Fc1cccc(COc2nnc(-c3ccc4c(c3)CCO4)o2)c1 | 0 | 0 | 9 | 19 | 0 | 0 | 9 | 9 | 0 | 0
9 | Cl.c1ccc(-c2n[nH]cc2-c2ccnc(-c3ccc(CN4CCOCC4)cc3)c2)nc1 [GW776245] | 0 | 12 | 0 | 52 | 0 | 59 | 9 | 6 | 0 | 0
10 | Cn1ccc2ncnc(Oc3ccc(NC(=O)Nc4ccccc4)cc3)c21 | 0 | 0 | 13 | 12 | 9 | 36 | 2 | 0 | 17 | 1
11 | COc1ccc(Nc2nccc(NCCNC(=O)Nc3ccccc3F)n2)cc1 [GSK1379901] | 0 | 0 | 0 | 0 | 1 | 4 | 9 | 0 | 3 | 0
12 | Cc1ccc(C(=O)Nc2ccc(Nc3ccnc4cc(-c5ccccn5)ccc34)cc2O)cc1.Cl [GW440146] | 32 | 0 | 0 | 23 | 0 | 0 | 18 | 0 | 2 | 0
13 | Nc1ncnc2[nH]c(-c3ccccc3)nc12 [AH5015] | 7 | 0 | 0 | 0 | 0 | 6 | 32 | 0 | 0 | 0
14 | Cc1ccc(NC(=O)Nc2cccc(Cl)c2)cc1-c1ccc(C(=O)Nc2ccncc2)cc1 [GSK1398468] | 0 | 0 | 0 | 0 | 0 | 13 | 52 | 0 | 0 | 0
15 | COC(=O)c1c(-c2ccccc2)c2cc(C(=O)O)ccc2c(=O)n1Cc1ccccc1 | 0 | 0 | 0 | 13 | 0 | 0 | 6 | 4 | 21 | 0
16 | O=C(O)COc1ncnc2cc(-c3ccc4[nH]ncc4c3)sc12 | 0 | 45 | 30 | 4 | 0 | 11 | 0 | 13 | 17 | 0
17 | O=C1NC(=O)C(N2CCc3ccccc32)=C1c1ccccc1Cl [SB-373598] | 27 | 0 | 29 | 25 | 8 | 18 | 23 | 4 | 0 | 2
18 | O=S(=O)(c1ccc(-c2ccnc3[nH]ccc23)cc1)N1CCCC1 [GSK846226] | 0 | 0 | 2 | 0 | 0 | 7 | 5 | 0 | 4 | 0
